The source of these data is PubChem BioAssay AID492949 (National Center for Advancing Translational Sciences (NCATS), 2010).

SMILES strings stand for the structures. Results filed as inconclusive are left out. Activity calls are given as the source filed them. Calls follow the shape of the dose curve; as a rule, active = well fitted activation curve with a large enough effect; inconclusive = small, poorly fitted or top-dose-only effect; inactive = no such curve, though single readings can be large or run the other way.
Potency is read from the fitted curve at half-maximal effect.

Sequence of Relaxin receptor 1 (Homo sapiens) (Q9HBX9 whole entry, looked up): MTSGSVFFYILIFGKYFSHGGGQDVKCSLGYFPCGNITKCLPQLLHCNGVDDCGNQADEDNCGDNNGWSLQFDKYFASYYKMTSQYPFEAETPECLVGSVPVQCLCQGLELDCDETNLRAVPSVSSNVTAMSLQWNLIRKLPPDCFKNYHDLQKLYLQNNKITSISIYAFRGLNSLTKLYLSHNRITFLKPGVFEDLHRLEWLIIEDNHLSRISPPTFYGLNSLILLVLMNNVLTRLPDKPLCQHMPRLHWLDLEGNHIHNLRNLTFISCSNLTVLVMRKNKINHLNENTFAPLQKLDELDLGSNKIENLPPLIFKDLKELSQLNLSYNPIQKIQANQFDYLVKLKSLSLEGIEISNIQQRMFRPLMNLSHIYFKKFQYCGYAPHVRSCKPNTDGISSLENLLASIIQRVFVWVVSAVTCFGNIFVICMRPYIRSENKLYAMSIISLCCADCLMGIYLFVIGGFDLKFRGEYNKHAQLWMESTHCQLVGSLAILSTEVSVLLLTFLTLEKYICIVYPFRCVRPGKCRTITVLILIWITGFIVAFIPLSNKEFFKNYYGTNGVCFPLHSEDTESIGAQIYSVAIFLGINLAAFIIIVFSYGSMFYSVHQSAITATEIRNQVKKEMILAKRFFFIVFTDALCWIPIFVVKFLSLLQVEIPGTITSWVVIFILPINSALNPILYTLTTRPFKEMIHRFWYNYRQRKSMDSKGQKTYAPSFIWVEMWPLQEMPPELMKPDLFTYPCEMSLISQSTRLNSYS

The target of the assay is Relaxin receptor 1 (Homo sapiens) (UniProt Q9HBX9). The experiment in a line: qHTS Assay for Agonists of the Relaxin Receptor RXFP1: THP1 Hit Validation. Also: nearly all actives have a fitted effect of over 60% in size.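 As to activation: 0% = buffer alone basal and 100% = 29 nM porcine relaxin.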 Particulars: THP1-RXFP1 cells, cAMP TR-FRET, 30 min; series mostly up to 115 µM; activation: at the top concentration. From the text:
The relaxin hormone is involved in the variety of biological functions in normal tissues and diseases. The role of relaxin is well-established in female reproduction and parturition, mammary gland and endometrial development, maintenance of myometrial quiescence during pregnancy. Relaxin signaling through its G protein-coupled receptor (GPCR) RXFP1 results in ECM remodeling through regulation of collagen deposition, cell invasiveness, proliferation and overall tissue homeostasis. […] Recombinant human relaxin (rhRlx) is currently being tested in clinical trials as a protective agent in congestive heart failure, in treating severe preeclampsia, and as an anti-fibrotic agent in systemic sclerosis.
Upon relaxin binding RXFP1 activation leads to the activation of adenylate cyclase (AC) via Gs. cAMP will activate PKA, which phosphorylates many signaling proteins. Thus, detection of cAMP increase is an easy and reliable indication of relaxin receptor activation. To screen for agonists of the relaxin receptor, a THP1 cell line stably transfected with RXFP1 was used. RXFP1 activation was assayed by changes in cAMP levels as detected with a time-resolved fluorescence energy transfer (TR-FRET) cAMP detection kit.
NIH Chemical Genomics Center [NCGC]
NIH Molecular Libraries Probe Production Centers Network [MLPCN]
Assay Submitter (PI): Alexander Agoulnik
NCGC Assay Protocol Summary:
This is a cell-based assay for cAMP second messenger response to screen for agonists of the RXFP1 receptor. The assay was conducted in the presence of a PDE4 inhibitor (Ro 20174). The cells were lysed and the cAMP levels were measured with a TR-FRET cAMP kit. Presence of cAMP in the cell lysate disrupts binding between the cryptate-labeled anti-cAMP and d2-labeled cAMP pair, leading to a decrease in the TR-FRET signal. Data were normalized to the controls for basal activity (buffer only) and 100% activity (29 nM porcine relaxin). The EC50 values were determined from concentration-response data modeled with the standard Hill equation
1536-well assay protocol for the THP1 RXFP1 cAMP assay:
(1) Add 3 ul THP1 RXFP1 cell culture. 2000 cells/well in DMEM/F12, 10% FBS, 1x Pen/Strep (dispensed offline with MultiDrop Combi).
(3) Add 23 nl compounds in DMSO solution. Final concentration was 0.5 - 58 uM.
(4) Incubate 30 min at 37C, 5% CO2.
(5) Add 1 ul cAMP-d2 in lysis buffer (HTRF cAMP HiRange kit, CisBio).
(6) Add 1 ul anti-cAMP antibody-cryptate in lysis buffer (HTRF cAMP HiRange kit, CisBio).
(7) Incubate 30 min at room temperature.
(6) Detect the assay plate in a ViewLux plate reader (PerkinElmer) with Ex=320 nm, Em1=615 nm and Em2=665 nm.
Keywords: relaxin, RXFP1, RXFP2, G-protein coupled receptor, cAMP, agonist, high throughput screening, MLSMR, MLSCN, NIH Roadmap, qHTS and NCGC
Background: qHTS replaces the single test concentration by a dilution series.
Take `CN(C)c1ccc(NC(=O)C2C3C=CC(C3)C2C(=O)O)cc1` (stereo not given): the “activation” value is -12% (inactive). Still for that read-out and setting: next, `O=C(Nc1ccccc1C(=O)NCCc1ccccc1)c1ccco1`: 3.22% [at 125 µM] (inactive); `COc1ccc(/C=C2/SC(=O)N(CC(=O)Nc3cc(C)on3)C2=O)cc1OC`: -94.2% (inactive). `O=C(Nc1ccccc1C(=O)Nc1ccc(F)cc1)c1ccco1`: the “activation” value is 2.44% [at 125 µM] (inactive). The same measure, in the same setting: as for `C=CCNc1ncnc2c1ncn2C1OC(CO)C(O)C1O` (stereo not given), the figure is -48.9% (inactive). For the molecule `CN(C)S(=O)(=O)c1ccc(C(=O)OCC(=O)Nc2cccnc2Cl)cc1`, the Potency is 19.4 µM (active). On the same count and under the same terms, next, `COc1ccccc1NC(=O)CCCc1nnc2n(C)c(=O)c3sccc3n12`: 15.4 µM (active). In the case of `CCN(CC)CCCN1C=C2C(=O)C(C)(OC(=O)C3CCCC3)C(=O)C=C2C=C1c1ccsc1` (stereo not given), the “activation” value was -4.45% (inactive). On to `CCN(CC)c1ccc(S(=O)(=O)N2CCOCC2)cc1NC(=O)CSc1nncn1C`, for which the Potency is 15.4 µM (active). `C=CCSc1nc2c(c(=O)[nH]1)C(C(C)C)C(C#N)=C(N)O2` (stereo not given): the “activation” value is -4.28% (inactive).

In the case of `Cc1ccc(-c2ccc3nnc(SCC(=O)NCC4CCCO4)n3n2)cc1` (stereo not given), the “activation” value is -27.7% (inactive). For `CCc1ccc(-c2nc3ccc(Br)cc3c(C(=O)O)c2C)s1`, the Potency was 6.15 µM (active). For `O=C(Nc1ccccc1C(=O)Nc1ccccc1)c1ccco1`, the “activation” value was 11.7% [at 125 µM] (inactive). In the case of `N#Cc1c(N)nc(SCC(=O)C23CC4CC(CC(C4)C2)C3)c(C#N)c1-c1ccc(Cl)cc1`, the Potency is 12.3 µM (active).

In the case of `c1ccc(-c2nnc(-c3ccccn3)c(-c3ccccn3)n2)nc1`, the “activation” value was -1.89% (inactive). The same measure, in the same setting: as for `Cn1c(N)c(C(=O)CSc2nnc(NC3CCCCC3)s2)c(=O)n(C)c1=O`, the figure is -30.3% (inactive).

Regarding `CCCC(=O)Nc1ncnc2c1ncn2[C@@H]1O[C@@H]2COP(=O)(O)O[C@H]2[C@H]1OC(=O)CCC`, the Potency is 1.23 µM (active). Turning to `Cn1c(=O)c2sccc2n2c(CCCC(=O)NCc3ccco3)nnc12`, the Potency was 34.6 µM (active). In the case of `O=C(Nc1ccccc1C(=O)NCCc1ccc(O)cc1)c1ccco1`, the “activation” value is -0.992% [at 125 µM] (inactive).

For the molecule `CN(CC(=O)Nc1ccccc1Cl)C(=O)COC(=O)Cc1c(F)cccc1Cl`, the “activation” value was 0.165% [at 43.1 µM] (inactive). On to `COC(=O)C(C)Sc1ccc2nnc(-c3ccccc3)n2n1` (stereo not given), for which the “activation” value is -0.844% (inactive). As for `CC(C)c1ccccc1NC(=O)c1ccccc1NC(=O)C1CCCCC1`, the “activation” value was -0.0827% [at 125 µM] (inactive). Still for that read-out and setting: as for `O=C(Nc1ccccc1C(=O)N1CCNCC1)c1ccco1`, the figure is -2.55% [at 125 µM] (inactive). Regarding `O=C(O)c1cc(-c2ccco2)nc2ccc(Br)cc12`, the Potency is 19.4 µM (active). On the same count and under the same terms, next, `CC(=O)c1sc(NC(=O)C(C)C)nc1C`: 19.4 µM (active).

For the molecule `Cc1ccc2cc(CN(C(=O)c3cccs3)c3ccccc3)c(=O)[nH]c2c1`, the “activation” value is 3.73% (inactive). As for `Cc1cc(NC(=O)c2ccccc2F)nc2c1c(=O)oc1ccccc12`, the Potency is 19.4 µM (active). `CC1(C)Cc2nc3sc4c(SCC(=O)NC(c5ccccc5)c5ccccc5)ncnc4c3cc2CO1`: the Potency is 3.88 µM (active). In the case of `O=c1oc2cc(O)c(Cl)cc2c2ccccc12`, the Potency is 8.68 µM (active).

Take `COc1ccc(/C=C2/SC(=O)N(CCC(=O)Nc3ccc(C)cc3)C2=O)cc1OC`: the “activation” value is -92.9% (inactive). For `S=c1nc[nH]c2c1[nH]c1ccccc12`, the Potency is 7.74 µM (active). On the same count and under the same terms, as for `S=c1nc[nH]c2c1[nH]c1ccc(Cl)cc12`, the figure is 1.55 µM (active). Take `Cc1ccccc1NC(=O)c1ccccc1NC(=O)c1ccco1`: the “activation” value was 5.35% [at 125 µM] (inactive).

As to `CCN(CC)S(=O)(=O)c1ccc(C)c(NC(=O)Cn2cnc3cc([N+](=O)[O-])ccc3c2=O)c1`, the Potency is 12.3 µM (active).

Turning to `Cc1cccc2cc(C#N)c(SCC(=O)NCc3cccs3)nc12`, the Potency was 19.4 µM (active).

Turning to `O=C(Nc1ccccc1C(=O)NCc1ccccc1)c1ccco1`, the “activation” value was 4.79% [at 125 µM] (inactive). Turning to `CCOC(=O)c1sc(NC(=O)CCc2ccc(OC)cc2)nc1C`, the Potency was 17.3 µM (active). On the same count and under the same terms, next, `CCC(Sc1ccc2nnc(-c3cccnc3)n2n1)C(=O)OC` (stereo not given): 19.4 µM (active). As for `Cc1cccc(N2C(=O)C(O)=C(C(=O)c3cccs3)C2c2ccc(C(C)C)cc2)n1` (stereo not given), the “activation” value was -0.973% (inactive). As to `CCOc1ccc2cc(C#N)c(SCC(=O)NC(C)CC)nc2c1` (stereo not given), the Potency was 6.9 µM (active).
